Measured values published in PubChem BioAssay (Tox21).
Unmarked numbers belong to inactive results. Records with an inconclusive call do not appear. A call without a number means that no potency is given here. Activity calls are given as the source filed them. Unless noted, calls follow the shape of the dose curve; as a rule, active = well fitted curve in the direction sought with a large enough effect in the repeat runs; inconclusive = weak or mixed curves; inactive = no such curve, though single readings can be large; an effect the other way counts as inactive or inconclusive.

How the values were obtained:
[1] = qHTS assay for small molecule agonists of the p53 signaling pathway (AID 651631; calls by dose curve; also: nearly all actives have a fitted effect of over 15% in size)
In short: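 Agonist mode screen using a stably integrated beta-lactamase gene under p53 response elements in HCT-116 cells. Compound exposure lasts 16 h at 37 °C; fluorescence intensity is measured following 2 h FRET substrate loading.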

[2] = qHTS assay for small molecule agonists of the p53 signaling pathway - cell viability (AID 651633; calls by dose curve;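 also: p53RE-bla HCT reporter cells with a stable beta-lactamase p53 reporter; series mostly up to about 83 µM; nearly all actives have a fitted effect of over 30% in size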)
In short: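 p53RE-bla cells, seeded at 4,000 per well and rested 5 h at 37 C/5% CO2, received compounds in DMSO for 16 h at 37 C. CellTiter-Glo was then added, and luminescence was read after 30 min at room temperature to gauge cytotoxicity.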

[3] = qHTS assay for small molecules that induce genotoxicity in human embryonic kidney cells expressing luciferase-tagged ATAD5 - cell viability (AID 651634; calls by dose curve; also: nearly all actives have a fitted effect of over 25% in size)
In short: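 HEK293T cells expressing luciferase-tagged ATAD5 were exposed to compound or DMSO for 15.5 hr at 37C, 5% CO2. Viability was then read as live-cell protease activity by CellTiter-Fluor fluorescence after 30 min at 37C.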

[4] = qHTS assay for small molecule disruptors of the mitochondrial membrane potential - cell viability (AID 720634; calls by dose curve;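 also: human HepG2 liver cancer cells; series mostly up to about 83 µM; nearly all actives have a fitted effect of over 20% in size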)
In short: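 HepG2 cells seeded overnight at 37 C, then exposed to compound or DMSO for 1 hr at 37 C, 5% CO2. m-MPI dye added, then CellTiter-Glo for 30 min at room temperature; viability read as ATP luminescence.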

[5] = qHTS assay for small molecule disruptors of the mitochondrial membrane potential (AID 720635); also: potency is read from the fitted curve at half-maximal effect
In short: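 HepG2 cells (2,000/well) attached overnight at 37C, then took compound for 1 hr at 37C, 5% CO2. Mito-MPS dye was added for 30 min; fluorescence was read at 490/535 nm (monomers) and 540/590 nm (aggregates).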

[6] = qHTS assay to test for compound auto fluorescence at 590 nm (red) in HepG2 cells (AID 720674)
In short: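 Rose Bengal sodium served as the red fluorophore standard. HepG2 monolayers (overnight attachment, MEM with 10% FBS) were exposed to test compounds for 1 hr at 37 C and read at Ex 540/Em 590 nm.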

[7] = qHTS assay to test for compound auto fluorescence at 535 nm (green) in HepG2 cells (AID 720675)
[8] = qHTS assay to test for compound auto fluorescence at 590 nm (red) in HEK293 cells (AID 720679)
In short: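 HEK293 cells (2,000/well, 10% dialyzed FBS) attached 4-5 hr, then dosed with compound or DMSO and incubated overnight at 37C, 5% CO2. Red fluorescence read at 540/590 nm, Rose Bengal sodium as reference fluorophore.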

[9] = qHTS assay to test for compound auto fluorescence at 460 nm (blue) in HEK293 cells (AID 720678)
In short: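 HEK293 cells (2,000/well, medium with 10% dialyzed FBS) attached 4-5 hr, then exposed to compound overnight at 37C, 5% CO2. Blue fluorescence read at 405/460 nm, with triamterene as reference fluorophore.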

[10] = qHTS assay for small molecules that induce genotoxicity in human embryonic kidney cells expressing luciferase-tagged ATAD5 (AID 651632); also: nearly all actives have a fitted effect of over 15% in size
In short: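 HEK293T cells carrying a luciferase reporter tagged to ATAD5 were exposed to compound or DMSO vehicle for 16 hr at 37C, 5% CO2. Amplite was added, and after 30 min at room temperature luciferase activity was read as a marker of ATAD5 induction.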

SMILES	Potency [1]	Potency [2]	Potency [3]	outcome [4]	Potency [5]	outcome [6]	outcome [7]	outcome [8]	outcome [9]	fluorescence, relative to Rose Bengal [6]	fluorescence, % of fluorescein control [7]	fluorescence, % of fluorescent control [8]	Potency [10]	fluorescence, % of triamterene [9]
COc1cc(C(=O)OC(COCCC(C)C)CN2CCOCC2)cc(OC)c1OC (stereo not drawn)	inactive	inactive	inactive	inactive	inactive	inactive	inactive	inactive						
C[C@H]1C[C@H]2[C@@H]3CCC4=CC(=O)C=C[C@]4(C)[C@H]3C(=O)C[C@]2(C)[C@@]1(O)C(=O)CO	inactive		inactive	inactive	inactive			inactive	inactive					
CN1CCN(c2cc3c(nn2)Oc2ccccc2N3C)CC1	inactive	inactive	inactive	inactive	inactive	inactive	inactive	inactive	inactive					
C=CC(C)(CCC=C(C)C)OC(=O)CC (stereo not drawn)	inactive	inactive	inactive	inactive	inactive		inactive	inactive	inactive					
CCCc1ncc(C[n+]2ccccc2C)c(N)n1	inactive	inactive	inactive	inactive						-0.079% [at 18.6 µM]	0.0061% [at 18.6 µM]	0.0217% [at 18.6 µM]		
CCN(CC#N)c1cccc(C)c1	inactive			inactive		inactive	inactive	inactive	inactive				inactive	
CCC(C)(CN(C)C)OC(=O)c1ccccc1 (stereo not drawn)	inactive	inactive	inactive	inactive	inactive					-0.657% [at 18.6 µM]	-0.164% [at 18.6 µM]	0.273% [at 18.6 µM]		0.148% [at 18.6 µM]
O=S(=O)(O)c1cccc2c(S(=O)(=O)O)cccc12	inactive		inactive	inactive		inactive	inactive	inactive					inactive	
O=C1NC(=O)C2CC=CCC12 (stereo not drawn)	inactive	inactive	inactive			inactive	inactive	inactive	inactive					
C=C[Si](OC(C)=O)(OC(C)=O)OC(C)=O	inactive		inactive	inactive			inactive	inactive	inactive				inactive	
NO	inactive	inactive	inactive	inactive	55.5 µM (active)	inactive	inactive	inactive						
CC1=NS(=O)(=O)c2cc(Cl)ccc2N1	inactive		inactive		inactive	inactive	inactive	inactive					inactive	
CC(=O)c1ccc2ccccc2c1	inactive	inactive	inactive			inactive	inactive	inactive	inactive					
c1ccc(CCc2ccccc2)cc1	inactive	inactive	inactive	inactive	inactive	inactive	inactive	inactive	inactive					
Cc1ccnc(NS(=O)(=O)c2ccc(N)cc2)n1	inactive	inactive	inactive	inactive	inactive					0.0946% [at 18.6 µM]	0.0423% [at 18.6 µM]	0.0091% [at 18.6 µM]		0.0233% [at 18.6 µM]
CC(CC=O)CC(C)(C)C (stereo not drawn)	inactive	inactive	inactive	inactive	inactive	inactive	inactive	inactive	inactive					
C=CC(=O)OCCCl	inactive	inactive		inactive	inactive		inactive	inactive	inactive					
CO[C@@]1(NC(=O)CSC[C@@H](N)C(=O)O)C(=O)N2C(C(=O)O)=C(CSc3nnnn3C)CS[C@@H]21	inactive	inactive	inactive	inactive	inactive		inactive	inactive	inactive					
CO/N=C(\C(=O)N[C@@H]1C(=O)N2C(C(=O)O)=C(CSc3nc(=O)c(O)nn3C)CS[C@H]12)c1csc(N)n1	inactive	inactive	inactive		inactive	inactive	inactive	inactive	inactive					
CCOC(=O)COC(=O)c1ccccc1C(=O)OCC	inactive		inactive	inactive		inactive	inactive	inactive	inactive					
O=C(O)Cc1csc(-c2ccc(Cl)cc2)n1		inactive	inactive	inactive	inactive	inactive	inactive	inactive	inactive				inactive	
CC(C)[C@H]1CC[C@@H](C)CC1=O	inactive	inactive	inactive			inactive	inactive	inactive	inactive					
O=C(O)CC(C(=O)O)S(=O)(=O)O (stereo not drawn)	inactive	inactive	inactive	inactive		inactive	inactive	inactive						
CCCC(C)C(=O)OCC (stereo not drawn)		inactive	inactive	inactive	inactive	inactive	inactive	inactive	inactive				inactive	
Nc1ccccn1	inactive	inactive	inactive			inactive	inactive	inactive	inactive					
CCCCN1C=CN(C)C1	inactive		inactive	inactive						-0.0028% [at 18.6 µM]	-0.0563% [at 18.6 µM]	-0.0345% [at 18.6 µM]	inactive	
NCCCC[C@H](N[C@@H](CCc1ccccc1)C(=O)O)C(=O)N1CCC[C@H]1C(=O)O	inactive		inactive	inactive	inactive					0.575% [at 18.6 µM]	-0.177% [at 18.6 µM]	-0.247% [at 18.6 µM]		-0.377% [at 18.6 µM]
